# Results published in publication PMC9838217, “Structure of SALL4 zinc finger domain reveals link between AT-rich DNA binding and Okihiro syndrome”.
# Residue numbers refer to the chain shown, from its start.
# Assays:
# Test in all cases: HT-SELEX; high values mean tight binding
# Conditions in all cases: protein: recombinant; vector His6-GST; dsDNA, one strand shown
# SALL4 ZFC4 WT (HT-SELEX) = target: T1, SALL4 ZFC4 WT (HT-SELEX) (Mus musculus, UniProt Q8BX22 870-940)
# T1 sequence: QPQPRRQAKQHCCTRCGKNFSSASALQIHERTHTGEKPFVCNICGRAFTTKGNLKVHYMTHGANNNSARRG
# Method in brief: (§1)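 Up to 6 cycles of selection were run in triplicate. In each, purified recombinant mouse SALL4 zinc finger cluster 4 (residues 870–940, 1 µg) was incubated with library DNA (1.5 µg first cycle, 200 ng later) in 100 µl of 10 mM Tris–HCl pH 7.5, 50 mM NaCl, poly(dI-dC), DTT for 10 min at room temperature, then complexes were captured on Ni2+ beads, washed and PCR-amplified; final pools were MiSeq-sequenced and scanned for 6-mers. Binding signal is each canonical k-mer's read fraction as fold change versus the initial random library.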
# [1] = target: T2, SALL4 ZFC4 R900W (HT-SELEX) (Mus musculus, UniProt Q8BX22 870-940, R900W)
# T2 sequence: T1 sequence with R31W
# Method in brief: as §1
# [2] = target: T3, SALL4 ZFC4 G921D (HT-SELEX) (Mus musculus, UniProt Q8BX22 870-940, G921D)
# T3 sequence: T1 sequence with G52D
# Method in brief: as §1
Sequence,binding signal (SALL4 ZFC4 WT (HT-SELEX)) [fold-change vs cycle 0],binding signal [1] [fold-change vs cycle 0],binding signal [2] [fold-change vs cycle 0]
CTCCAC,0.493 ± 0.0188,0.564 ± 0.0173,0.646 ± 0.0596
GTGCTA,0.592 ± 0.0163,0.69 ± 0.007,0.796 ± 0.0354
AAAATT,3.32 ± 0.292,2.14 ± 0.119,1.94 ± 0.175
CAACCC,0.417 ± 0.0301,0.488 ± 0.0225,0.582 ± 0.0463
AATCTA,2.03 ± 0.138,2 ± 0.0814,1.8 ± 0.18
TCCCCA,0.461 ± 0.0365,0.533 ± 0.0451,0.593 ± 0.0323
CTAAAA,1.62 ± 0.0677,1.63 ± 0.131,1.51 ± 0.106
AAATCC,1.19 ± 0.0372,1.27 ± 0.0238,1.24 ± 0.0539
AGGAAT,1.52 ± 0.0788,1.63 ± 0.0707,1.49 ± 0.113
GTTGTA,1.18 ± 0.0293,1.31 ± 0.0256,1.28 ± 0.0242
CGAGTA,0.742 ± 0.0199,0.848 ± 0.0261,0.87 ± 0.0313
AAACGG,0.53 ± 0.0454,0.652 ± 0.023,0.713 ± 0.0232
ACCGGT,0.368 ± 0.0353,0.438 ± 0.0164,0.518 ± 0.0665
GTTGAA,1.18 ± 0.0583,1.34 ± 0.0591,1.3 ± 0.109
GCAGAA,0.567 ± 0.022,0.629 ± 0.0163,0.688 ± 0.0217
GAAGTC,0.797 ± 0.0523,0.906 ± 0.0176,0.953 ± 0.00992
ACGAGT,0.767 ± 0.0224,0.897 ± 0.033,0.922 ± 0.0421
AGCATC,0.703 ± 0.0384,0.804 ± 0.0378,0.887 ± 0.0448
ATCCTA,1.48 ± 0.0397,1.6 ± 0.0899,1.46 ± 0.117
AGTTTA,1.89 ± 0.117,1.94 ± 0.143,1.72 ± 0.194

Sequence,binding signal (SALL4 ZFC4 WT (HT-SELEX)) [fold-change vs cycle 0],binding signal [1] [fold-change vs cycle 0],binding signal [2] [fold-change vs cycle 0]
GGCTAA,0.523 ± 0.0366,0.619 ± 0.0212,0.728 ± 0.0327
GTTAAC,1.39 ± 0.126,1.53 ± 0.0957,1.38 ± 0.101
GTTAAA,1.66 ± 0.0709,1.8 ± 0.123,1.61 ± 0.154
ATGAGC,0.659 ± 0.0207,0.736 ± 0.0172,0.836 ± 0.0347
TAACTA,2.23 ± 0.0839,2.06 ± 0.126,1.82 ± 0.187
GGTTGA,0.753 ± 0.0201,0.876 ± 0.0229,0.9303 ± 0.00634
AACCGT,0.674 ± 0.0289,0.776 ± 0.0238,0.826 ± 0.0315
CGATTA,1.16 ± 0.0473,1.17 ± 0.0726,1.18 ± 0.023
GGAGAC,0.471 ± 0.0075,0.574 ± 0.0262,0.671 ± 0.0455
AAGTCC,0.762 ± 0.0144,0.863 ± 0.0347,0.936 ± 0.0256
CATACG,0.727 ± 0.0223,0.792 ± 0.0487,0.858 ± 0.0517
ATCTAA,2.02 ± 0.105,2.01 ± 0.101,1.83 ± 0.191
ATTTCG,1.02 ± 0.0756,0.985 ± 0.0219,1.06 ± 0.0262
AAACAA,1.75 ± 0.117,1.82 ± 0.0942,1.66 ± 0.151
AGATTC,1.34 ± 0.0579,1.42 ± 0.0466,1.39 ± 0.0922
AAAGCG,0.393 ± 0.0227,0.489 ± 0.0338,0.601 ± 0.0731
AAACGT,1.02 ± 0.0198,1.17 ± 0.0143,1.14 ± 0.0434
AGCAGG,0.42 ± 0.0145,0.478 ± 0.0232,0.561 ± 0.0608
ATAGGG,0.829 ± 0.0359,0.924 ± 0.0323,0.954 ± 0.0273
ATCCAG,0.851 ± 0.0326,0.955 ± 0.027,0.988 ± 0.0337

Sequence,binding signal (SALL4 ZFC4 WT (HT-SELEX)) [fold-change vs cycle 0],binding signal [1] [fold-change vs cycle 0],binding signal [2] [fold-change vs cycle 0]
TGTACA,1.21 ± 0.0321,1.32 ± 0.00394,1.26 ± 0.0338
TCCACA,0.698 ± 0.0439,0.806 ± 0.0256,0.842 ± 0.0543
ACAGTC,0.718 ± 0.0285,0.8733 ± 0.00718,0.889 ± 0.0202
ACAGGA,0.851 ± 0.0194,1 ± 0.0486,1.01 ± 0.0583
AGAATG,1.34 ± 0.0249,1.52 ± 0.0481,1.35 ± 0.0697
ACATCC,0.877 ± 0.0368,0.969 ± 0.0252,0.991 ± 0.0197
CACGAC,0.303 ± 0.0099,0.381 ± 0.0158,0.501 ± 0.0536
ACTCAC,0.877 ± 0.0278,0.97 ± 0.0118,1.02 ± 0.0114
GTTCTA,1.28 ± 0.0473,1.39 ± 0.0453,1.33 ± 0.108
AACTCC,0.917 ± 0.0119,1.02 ± 0.0156,1.06 ± 0.0177
GAGATC,0.836 ± 0.059,0.953 ± 0.0609,1.06 ± 0.0528
AAATAT,5.57 ± 0.542,2.36 ± 0.147,2.07 ± 0.227
ATCAAG,1.41 ± 0.0614,1.55 ± 0.0618,1.47 ± 0.0828
CTCGTA,0.764 ± 0.033,0.867 ± 0.0258,0.901 ± 0.00732
CAAGAA,1.26 ± 0.0324,1.43 ± 0.0703,1.35 ± 0.104
ATGCTG,0.649 ± 0.0321,0.712 ± 0.0351,0.801 ± 0.0529
AATCCG,0.616 ± 0.0217,0.698 ± 0.0254,0.798 ± 0.0327
CACTGC,0.334 ± 0.0238,0.388 ± 0.00394,0.511 ± 0.0704
TCAGAA,1.27 ± 0.0471,1.37 ± 0.0562,1.28 ± 0.0614
CTACCA,0.775 ± 0.0319,0.894 ± 0.00977,0.96 ± 0.00989
